Screens from PubChem BioAssay.
In the library only some 31% were active in any assay of this set; here they are far more common.
CYP2C9 act = activators of human CYP2C9; AID 1024; activation factor at 5 µM; recombinant CYP2C9, luciferin-H conversion, luminescence; stronger effect = higher value; factor 1 = untreated enzyme, 0 = blocked; 1.4% of 96,000 active;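 active = activation factor of 2 or more for CYP2C9 at a 5 µM dose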;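 note: 0 = sulfaphenazole-blocked wells and 1 = vehicle-only wells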
CYP2C19 inh = blocks human cytochrome P450 2C19 | P33261 | CYP2C19 Supersomes, luciferin-H EGE luminescence, 30 min | inhibition, % at 5 µM | 21% of 96,000 active;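 active = CYP2C19 inhibition above a set limit at 5 µM in the primary screen, cut at about 50% in these data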;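 note: plate controls were negative control wells for no effect and 2.5 mM tranylcypromine positive control for full effect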
CYP2C19 act = activators of human cytochrome P450 2C19. P33261. recombinant CYP2C19, luciferin-H EGE luminescence; stronger effect = higher value; 0 = fully inhibited enzyme, 1 = untreated enzyme. activation factor at 5 µM. 96,000 tested, under 10 active;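 active = activation factor of at least 2 at 5 µM in the primary screen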;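 note: 0 = wells with 2.5 mM tranylcypromine and 1 = vehicle-only wells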
CYP2C9 inh = human CYP2C9 inhibition; P11712; AID 777; 20% of 96,000 active; CYP2C9 Supersomes, luciferin-H conversion, luminescence; inhibition, % at 5 µM;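 active = blocking of liver enzyme CYP2C9 beyond about 50% at 5 µM, limit read from the data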
PLAP act = activates human placental alkaline phosphatase; activation fold at 20 µM; purified PLAP enzyme, luminescent substrate read-out; stronger effect = higher value; 1.2% of 96,000 active; in the data active = activation fold above about 2
Target sequence (P05187 whole entry, looked up): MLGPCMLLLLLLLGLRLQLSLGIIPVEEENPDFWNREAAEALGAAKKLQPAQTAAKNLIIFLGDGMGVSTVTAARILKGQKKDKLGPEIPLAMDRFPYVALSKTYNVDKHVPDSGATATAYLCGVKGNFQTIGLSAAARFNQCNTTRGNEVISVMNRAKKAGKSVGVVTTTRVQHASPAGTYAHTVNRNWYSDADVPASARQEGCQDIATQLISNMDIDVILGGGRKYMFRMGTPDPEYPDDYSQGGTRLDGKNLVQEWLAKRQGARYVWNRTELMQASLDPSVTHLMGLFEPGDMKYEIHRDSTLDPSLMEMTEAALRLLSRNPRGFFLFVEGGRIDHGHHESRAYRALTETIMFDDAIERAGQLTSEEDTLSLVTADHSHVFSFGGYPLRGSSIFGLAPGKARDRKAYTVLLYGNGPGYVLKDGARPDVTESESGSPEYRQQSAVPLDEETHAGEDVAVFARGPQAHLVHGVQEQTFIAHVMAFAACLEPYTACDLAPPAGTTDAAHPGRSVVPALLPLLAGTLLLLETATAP
Active calls of the source: *.

SMILES	CYP2C9 act	CYP2C19 inh	CYP2C19 act	CYP2C9 inh	PLAP act
CCCc1nc2ccccc2c(=O)n1-c1cccc(OC)c1	0.7	51*	0.5	27	0.9
O=C1C2CCCN2C(c2ccncc2)N1c1ccc(Cl)c(Cl)c1 (stereo not given)	0.1	68*	0.3	88*	1.1
CCN(CC)C(=O)c1ccc(NC(=O)c2cccc(F)c2)cc1	1.2	4	1	-20	0.8
CCN1CCN(Cc2cc(OC)c(OC)cc2[N+](=O)[O-])CC1	1.1	-14	1.1	-10	1.1
C[C@H]1CCCC(=O)CCC/C=C/c2cc(O)cc(O)c2C(=O)O1	0.1	88*	0.1	90*	1.2
CC(=NCCN1CCCCC1)c1c(O)n(-c2ccc(Cl)cc2)c(=O)[nH]c1=O	0.9	8	0.9	9	1
CC12CCCCC1=[N+]([O-])CN2O (stereo not given)	0.7	2	1	28	0.8
COC(=O)C(C)Oc1cc(C)cc2oc(=O)c3c(c12)CCCC3 (stereo not given)	0.1	55*	0.4	92*	1.1
Cc1ccccc1-c1nc(CS(=O)CC(=O)N2CCC3(CC2)OCCO3)c(C)o1 (stereo not given)	1	15	0.9	2	1.4
O=C(c1ccc(CS(=O)(=O)c2ccccc2)o1)N1CCC2(CC1)OCCO2	0.5	81*	0.2	47	1.3
CCOC(=O)C(C)Oc1cc(C)cc2oc(=O)c3c(c12)CCCC3 (stereo not given)	0.2	49	0.5	78*	1
CCOC(=O)c1c(-n2c(C)cc(C=C3C(=O)NC(=S)NC3=O)c2C)sc2c1CCCC2	0.3	28	0.7	67*	0.5
CC(=NCC1CCCO1)c1c(O)n(Cc2ccccc2)c(=O)[nH]c1=O (stereo not given)	1.1	14	0.9	-7	1
O=C(Cc1ccccc1)Oc1ccccc1N1C(=O)CCC1=O	1.2	-17	1.2	-20	1.1
CCCCn1c(O)c(C(CC)=NC(C)c2ccccc2)c(=O)[nH]c1=O (stereo not given)	0.1	71*	0.3	91*	1.2
Cc1nc2cc(F)ccc2n1C1CCN(Cc2nnnn2CCc2ccccc2)CC1	0.4	62*	0.4	62*	1.6
CSc1ncc(Cl)c(C(=O)O)n1	0.9	27	0.7	9	1
C=COCCn1c(C)c(C(=O)OCC)c2cc(O)ccc21	0.3	85*	0.1	71*	0.9
Cn1c(=O)cc(OCC(=O)N2CCN(C3CCCCC3)CC2)c2ccccc21	1.2	9	0.9	-21	1.4
Nc1ccc(N2CCN(Cc3ccccc3Cl)CC2)c(Cl)c1	0.1	97*	0	86*	1.3
O=C1NC(=O)C2(Cc3c(nc4ccccn4c3=O)N3CCCCCC32)C(=O)N1Cc1ccccc1 (stereo not given)	0.1	73*	0.3	89*	1.7
COc1ccc(C2NCc3ccccc3-n3cccc32)cc1 (stereo not given)	0.8	50	0.5	15	0.9
O=C(C1CCC(=O)N1Cc1ccccc1Cl)N1CCC2(CC1)OCCO2 (stereo not given)	0.9	10	0.9	13	1
O=P(N1CCCCC1)(N1CCCCC1)C(Cl)(Cl)Cl	0.5	36	0.6	46	1.3
CN(C)P(=O)(C(Cl)=C(N1CCCCC1)N1CCCCC1)N(C)C	0.8	69*	0.3	16	1.7
SMILES	CYP2C9 act	CYP2C19 inh	CYP2C19 act	CYP2C9 inh	PLAP act
COc1ccc(Br)cc1CN1CCN(C(=O)Cc2ccccc2)CC1	0.2	88*	0.1	81*	1.6
Cc1nc2ccccc2c(=O)n1-c1cccc(O)c1	0.8	36	0.6	22	1.1
CCOC(=O)[C@@]1(C#N)C(c2ccc(Cl)c(Cl)c2)[C@H](C(N)=O)N2C=C(C(C)=O)C=C[C@H]21 (stereo not given in full)	1	19	0.8	3	1
Cc1nc2sccc2c(=O)n1-c1ccccc1Cl	0.9	63*	0.4	10	1
CCOC(=O)c1c(NC(=O)C(c2ccccc2)c2ccccc2)sc2c1C1CCN2CC1	0.4	23	0.8	63*	1.4
O=C1C2CCCN2C(c2cccnc2)N1c1ccc(Cl)c(Cl)c1 (stereo not given)	1.1	19	0.8	-7	1
CCOc1ccc(CC2C(=O)NC(=O)N(c3ccc(CC)cc3)C2=O)cc1 (stereo not given)	0.3	39	0.6	67*	1.7
CCOc1cc(/C=C2/C(=O)NC(=O)N(c3ccc(CC)cc3)C2=O)ccc1OC(=O)c1cccs1	0.8	59*	0.4	19	1.1
Cc1cccc(CSc2nc3c(cc2C#N)CN(C)CC3)c1	1	70*	0.3	1	1.2
CN(C)C(=O)Oc1ccc(-c2nnco2)cc1	1.1	5	1	-8	1.1
COCCOC(=O)c1c(N)n(Cc2ccccc2)c2nc3ccccc3nc12	0.8	21	0.8	22	1
CC(N)Cc1c[nH]c2cc3c(cc12)OCCO3 (stereo not given)	0.7	10	0.9	27	1.4
S=C(c1ccc(Cl)cc1)N1CCOCC1	0.9	66*	0.3	10	1.1
NCC(CC(=O)O)C1CCCCC1 (stereo not given)	1	9	0.9	-5	0.9
CCCCCCOc1ccc(CN2CCN(CC)CC2)cc1	0.9	40	0.6	11	1.7
Fc1ccc(CCNCc2cccc(Cl)c2)cc1	0.9	92*	0.1	7	0.9
N#Cc1cc2c(nc1SCC(=O)Nc1ccc(Cl)cc1)C1CCN2CC1	0.2	92*	0.1	84*	0.9
O=C(N/N=C1/CN2CCC1CC2)c1cccc(O)c1	1	11	0.9	1	1.1
CCCCn1c(O)c(C(C)=Nc2ccc(C(=O)O)cc2)c(=O)[nH]c1=O	1	1	1	-1	0.9
O=C(Cc1ccc(Br)cc1)N1CCN(Cc2ccccc2)CC1	0.1	84*	0.2	87*	1.8
CCCCn1c(N)c(C(=O)OCC2CCCO2)c2nc3ccccc3nc21 (stereo not given)	0.3	68*	0.3	74*	1.8
CC(C)OCCCNC(=O)c1c(N)n(CC2CCCO2)c2nc3ccccc3nc12 (stereo not given)	0.2	67*	0.3	85*	1.7
CN1C(=O)NC(=O)C2(Cc3ccccc3N3CCOCC32)C1=O (stereo not given)	0.9	0	1	8	1
CC[N+](CC)(CC)CCCOC(=O)C(O)(c1ccccc1)C1CCCCC1 (stereo not given)	1.3	-17	1.2	-33	0.8
COc1ccccc1CN1CCCCC1c1cccnc1 (stereo not given)	1.1	50*	0.5	-9	1.1
CCCCCCCSc1cc(OC)c(CCNC)cc1OC	1	81*	0.2	2	1.5
CN1C(=O)N(C)C(=O)C2(Cc3c(nc4ccccn4c3=O)N3CCC(Cc4ccccc4)CC32)C1=O (stereo not given)	0.9	-3	1	14	1.3
